Data from paper PMC6792352, “Limited Chemical Structural Diversity Found to Modulate Thyroid Hormone Receptor in the Tox21 Chemical Library” (Environmental Health Perspectives, 2019).
Where a name gives a salt, the structure may show the parent alone. Whole data set: some 7,300 compounds, median “AC50” near 90,000 nM, cut for the lowest 2% near 20,000 nM. The list shows a part of the results.

System: thyroid hormone receptor (endogenous TRα and TRβ)
Set-up: species or system GH3-TRE-Luc (rat pituitary); GH3-TRE-Luc luciferase reporter transactivation, agonist mode, qHTS; RXR ligands can also activate indirectly
Details: read-out: TR_LUC_GH3_Agonist_AC50, agonist mode, primary qHTS, 24 h

| Compound | AC50 [nM] |
| --- | --- |
| C[C@]12CC[C@H]3C(=CCc4cc(O)ccc43)[C@@H]1CCC2=O [Equilin] | 3410 |
| COc1ccc(OC)c(C(O)C(C)N)c1 (centres unmarked) [Methoxamine hydrochloride] | 32000 |
| Cc1cc(NC(=O)C(=O)O)cc(C)c1Oc1ccc(O)c2c1CCC2 [CP-634384] | 1.47 |
| CC1=C(/C=C/C(C)=C/C=C/C(C)=C\C(=O)O)C(C)(C)CCC1 [13-cis Retinoic acid] | 133 |
| CC1=C(/C=C/C(C)=C/C=C/C(C)=C/C(=O)O)C(C)(C)CCC1 [all trans-Retinoic acid] | 319 |
| CC1=C(/C=C/C(C)=C\C=C\C(C)=C\C(=O)O)C(C)(C)CCC1 [9-cis Retinoic acid] | 4180 |
| NCC(=O)CCC(=O)O [Aminolevulinic acid hydrochloride] | 28700 |
| CC(C)(C)CC(C)(C)c1ccc(O)c(Cc2ccc(Cl)cc2Cl)c1 [Clofoctol] | 1370 |
| N[C@@H](Cc1cc(I)c(Oc2cc(I)c(O)c(I)c2)c(I)c1)C(=O)O [Levothyroxine] | 7.89 |
| O=C(O)Cc1cc(I)c(Oc2cc(I)c(O)c(I)c2)c(I)c1 [Tetrac, 3,3ʹ,5,5ʹ-tetraiodothyroacetic acid] | 0.927 |
| C[C@H](CCC(=O)NCC(=O)O)[C@H]1CC[C@H]2[C@@H]3[C@H](O)C[C@@H]4C[C@H](O)CC[C@]4(C)[C@H]3C[C@H](O)[C@]12C [glycocholic acid] | 51800 |
